# Screens (PubChem BioAssay)
# BAZ2B block – blocks human BAZ2B. hit rate 4.4% among 360,000. Potency, µM (top dose mostly 114 µM), for the others: at the top dose activity change, negative = inhibition, actives largely listed as inhibitors. AID 504333. AlphaScreen BAZ2B-H3K14Ac peptide displacement; note: potency is the fitted concentration of half-maximal effect; % is set by controls: 0 for no effect and ±100 for the full control effect; nearly all actives have a fitted effect of over 60% in size
#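 Complex of BAZ2B and biotin-H3K14Ac (50 nM apiece) forms over 30 min at RT, then faces library compounds up to 110 uM for another 30 min; AlphaScreen beads added, 20 min dark incubation, luminescence read.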
# CtBP-E1A blk – blocks the CtBP interaction with E1A | hit rate 0.49% among 340,000 | activity change, % (concentration not given with the values) | AlphaScreen GST-E1A/His-CtBP binding, 1536-well; active compounds read low; in the data active = activity change below about -65%; inconclusive = mostly about -30% to -63%; note: % is set by controls: 0 for no effect and ±100 for the full control effect
#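 GST-E1A and His-tagged CtBP (125 nM each as 5X stock) were preincubated with pin-transferred compound for 2 h at 37 °C in the dark, then glutathione donor and nickel acceptor beads were added for 1 h before AlphaScreen reading.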
# G9a block – inhibitors of human histone lysine methyltransferase G9a; Q96KQ7; G9a H3K9 monomethylation, AlphaScreen, 2 h; AID 504332; Potency, µM (titrated, usually from 102 µM), without a hit: at the highest dose activity, negative = inhibition, hits mostly inhibitors; hit rate 8.8% among 350,000; note: potency is the fitted concentration of half-maximal effect; % is set by controls: 0 for no effect and ±100 for the full control effect; nearly all actives have a fitted effect of over 75% in size
#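 Enzyme 20 nM + cpd, 15 min RT; add b-H3K9 pep 500 nM / SAM 20 uM; 2 h RT; anti-H3K9me1 Ab 0.5 ug/mL + SA donor / anti-rabbit acceptor beads 20 ug/mL each, 10 min; AlphaScreen read.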
# JMJD2A Tudor inh – JMJD2A Tudor domain (human) inhibition | Potency, µM (top dose mostly 114 µM), for inactives: at the top dose activity change, negative = inhibition, actives largely listed as inhibitors | O75164 | hit rate 4.4% among 390,000 | AlphaScreen JMJD2A-Tudor / H3K4me3 peptide binding; note: potency is the fitted concentration of half-maximal effect; % is set by controls: 0 for no effect and ±100 for the full control effect; nearly all actives have a fitted effect of over 50% in size
# Target sequence (O75164 whole entry, looked up, the tested form may be a part): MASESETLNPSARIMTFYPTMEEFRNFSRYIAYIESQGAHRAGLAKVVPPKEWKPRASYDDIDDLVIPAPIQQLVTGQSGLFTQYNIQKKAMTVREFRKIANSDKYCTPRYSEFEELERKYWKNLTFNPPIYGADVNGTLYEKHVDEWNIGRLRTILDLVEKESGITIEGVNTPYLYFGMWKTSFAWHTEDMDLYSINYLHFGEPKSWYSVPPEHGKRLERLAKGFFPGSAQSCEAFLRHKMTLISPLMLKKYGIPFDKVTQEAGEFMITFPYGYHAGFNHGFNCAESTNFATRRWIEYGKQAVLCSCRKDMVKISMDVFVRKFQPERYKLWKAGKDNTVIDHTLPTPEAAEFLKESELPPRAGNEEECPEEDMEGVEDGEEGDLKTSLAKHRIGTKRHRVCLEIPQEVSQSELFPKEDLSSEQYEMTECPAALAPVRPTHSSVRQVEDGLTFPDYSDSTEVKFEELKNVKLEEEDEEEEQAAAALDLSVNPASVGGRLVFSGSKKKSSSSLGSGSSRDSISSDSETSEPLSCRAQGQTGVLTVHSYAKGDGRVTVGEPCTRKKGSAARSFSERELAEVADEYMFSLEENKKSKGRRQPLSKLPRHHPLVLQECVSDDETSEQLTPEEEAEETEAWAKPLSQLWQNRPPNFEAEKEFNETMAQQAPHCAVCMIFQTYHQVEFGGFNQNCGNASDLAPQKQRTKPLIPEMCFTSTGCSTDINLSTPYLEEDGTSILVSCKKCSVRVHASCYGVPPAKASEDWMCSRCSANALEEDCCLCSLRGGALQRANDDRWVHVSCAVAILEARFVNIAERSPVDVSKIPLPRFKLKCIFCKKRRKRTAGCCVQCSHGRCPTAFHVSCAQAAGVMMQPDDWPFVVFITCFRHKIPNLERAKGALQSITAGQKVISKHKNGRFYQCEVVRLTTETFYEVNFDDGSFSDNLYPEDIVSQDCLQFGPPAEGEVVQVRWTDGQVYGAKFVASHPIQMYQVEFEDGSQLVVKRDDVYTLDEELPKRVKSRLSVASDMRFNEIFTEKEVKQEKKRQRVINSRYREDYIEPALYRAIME
# Six1-Eya2 inh – inhibitors of human Six1/Eya2 interaction; Q15475+O00167; AlphaScreen GST-Six1/His-Eya2 binding, biochemical; active compounds read low; activity change, % (concentration not given with the values); hit rate 0.56% among 360,000; in the data active = activity change below about -65%; inconclusive = mostly about -30% to -63%; note: % is set by controls: 0 for no effect and ±100 for the full control effect
#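 AlphaScreen luminescence read after one hour at 37 °C in darkness. Pin-transferred compounds met GST-Six1 and His-Eya2 protein (5X stock 250 nM/500 nM) plus glutathione donor and Ni-chelate acceptor beads (5X, 50 ug/mL).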
# HP1b chromo inh – HP1-beta chromodomain-methylated histone interaction inhibition | AlphaScreen HP1-beta / biotin-H3K9me3 peptide binding | hit rate 0.56% among 390,000 | Potency, µM (top dose mostly 114 µM), without a hit: top-dose activity change, negative = inhibition, most hits filed as inhibitors | P83916; note: potency is the fitted concentration of half-maximal effect; nearly all actives have a fitted effect of over 70% in size
#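 AlphaScreen: HP1-beta (50 nM) preformed 30 min with biotin-H3(1-18)K9me3 peptide (50 nM) in PBS pH 7.4, 0.01% Tween-20. Compound added for 30 min at RT, then streptavidin donor/nickel chelate acceptor beads (10 ug/mL) for 30 min.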
# The depositor's hits bear a star; u = inconclusive; x = not tested or not shown; [ ] = another dose, or the depositor's remark. The list is not random: actives were taken first. Their share in the collection is about 10%. Unless noted, calls come from the whole dose curve; as a rule, active = well fitted inhibition curve with a large enough effect; inconclusive = small, poorly fitted or top-dose-only effect; inactive = no such curve, though single readings can be large or run the other way.
SMILES,BAZ2B block,CtBP-E1A blk,G9a block,JMJD2A Tudor inh,Six1-Eya2 inh,HP1b chromo inh
COc1ccc(NC(=O)Cn2c(=O)n(-c3cccc(C(F)(F)F)c3)c(=O)c3sccc32)cc1,-2%,x,-1%[59 µM],6%,x,28%
C(=C\c1ccccc1)/CN1CCN(C(c2nnnn2-c2ccc3c(c2)OCCO3)C2CC2)CC1 (stereo unspecified),x,-23,x,x,-25,x
CC1CCCC(C)N1C(=O)/C=C/c1ccc(S(=O)(=O)N2CCOCC2)cc1 (stereo unspecified),7%,1,5%,-15%,-2,-15%
c1ccc(-c2csc(NC3=NCCCCC3)n2)cc1,-38%,2,14%[59 µM],-9%,8,25%
O=c1cc(O)n(-c2ccc(Cl)cc2)c(=S)[nH]1,-2%,-5,10µM*,-16%,-1,41%
CC(/C=N/NC(=O)c1cc(-c2ccncc2)nc2ccccc12)=C\c1ccco1,-8%,u,u,u,u,u
Cc1nc(NCCCn2ccnc2)c2ccccc2n1,-9%,3,-1%[59 µM],89µM*,2,21%
COc1cccc(OCc2nc(-c3cccc([N+](=O)[O-])c3)no2)c1,-19%,-10,10%[59 µM],-22%,-21,5%
Cc1ccc(C(=O)O)cc1Nc1nc2ccccc2n2nnnc12,u,x,5%[59 µM],32µM*,x,1%
COc1ccc(S(=O)(=O)N(C)C)cc1NC(=O)[C@H](Cc1ccccc1)N1C(=O)c2ccccc2C1=O,3%,-2,50µM*,-7%,-8,37%
O=C(O)CCCCCN1C(=O)C(O)=C(C(=O)/C=C/c2ccccc2)C1c1ccc2c(c1)OCO2 (stereo unspecified),u,-6,50µM*,22µM*,-13,19%
O=S(=O)(NCc1ccccc1Cl)c1ccc(-c2cnc(C3CC3)o2)cc1,-26%,x,-6%[59 µM],-33%,x,10%
COc1ccc2oc(=O)c(/C(C)=N/Nc3ccccc3)cc2c1,x,x,13µM*,-23%,1,41%
CCNS(=O)(=O)c1ccc(OCCNS(C)(=O)=O)cc1,22%,-8,-7%[59 µM],89µM*,4,21%
COc1ccc(CNC(=O)c2ccc3c(c2)N(Cc2ccc(C)cc2)CCS3)cc1,-3%,x,11%[59 µM],-25%,x,9%
O=c1[nH]c2ccc(NCc3ccccc3F)cc2[nH]1,u,x,18µM*,u,x,-1%
C#CCOCCOCCOCCNc1nc(N2CCN(C(=O)C([C@@H](C)CC)n3cc(C(N)COC(=O)C(F)(F)F)nn3)CC2)nc(N2CCN(C(=O)C([C@@H](C)CC)n3cc(C(N)CC(C)C)nn3)CC2)n1 (stereo partly specified),x,x,x,79µM*,-3,29%
COc1ccc(CNc2nc(NCc3ccc(OC)c(OC)c3)n(C(=O)c3cccs3)n2)cc1OC,u,15,u,u,-24,-8%
COc1ccc(C2=Nn3c(C)nnc3SC2)cc1,u,x,45µM*,65%,-3,99%
C[C@@H](c1ccccc1)N1C[C@H](COCc2ccccc2)Oc2cc(N3CC[C@H](O)C3)ccc2S1(=O)=O,x,-10,x,x,-15,x
CC(=O)c1cccc(N(C(=O)Cn2nnc3ccccc32)C(C(=O)NCc2ccccc2)c2ccccn2)c1 (stereo unspecified),-8%,2,21%[59 µM],6%[57.1 µM],-4,50%
O=[N+]([O-])c1cc(S(=O)(=O)Nc2ccccc2)ccc1N1CCN(c2ccc(O)cc2)CC1,28µM*,-3,5µM*,13µM*,-16,-83%
Cc1n[nH]c(=O)c2c(NC(=O)CSc3ccc(Br)cc3)oc(C)c12,6%,0,u,-13%,10,22%
O=C(O)c1sc2cc(C(F)(F)F)cnc2c1-c1ccccc1,-7%,-2,13%[0.0925 µM],-30%,-5,64%
CN(C)c1ccc(CNC(=O)c2ccc(CNc3c(N4CCCCC4)c(=O)c3=O)cc2)cc1,-9%,-25,45µM*,u,-2,7%
SMILES,BAZ2B block,CtBP-E1A blk,G9a block,JMJD2A Tudor inh,Six1-Eya2 inh,HP1b chromo inh
O=C(CSc1nnc(C2CC2)n1Cc1ccccc1)c1cc2ccccc2o1,-35%,-8,45µM*,56µM*,-10,14%
CCOC(=O)C1=C(C)NC2=C(C(=O)c3ccccc32)C1c1cccc2ccccc12 (stereo unspecified),35µM*,-8,-36%[12.7 µM],20µM*,-14,u
COc1cc2c3c(c1)C(C)CC(C)(C)N3C(=O)C2=O (stereo unspecified),u,0,u,u,-10,u
O=C(Nc1ccc(-n2nncc2-c2ccco2)cc1)c1cccc(F)c1,u,-13,45µM*,-35%,-20,-22%
N#C/C(=C\c1ccc(N2CCOCC2)c([N+](=O)[O-])c1)c1nc2ccccc2[nH]1,35µM*,u,1%[59 µM],u,-15,-32%
Cc1nc(NCCc2ccccc2)c2oc3ccccc3c2n1,u,-8,79µM*,-10%,-12,35%
Cn1c(=O)c(-c2cc(F)cc(F)c2)nc2cnc(Oc3cccc(Cl)c3)nc21,x,x,-27%[12.7 µM],x,x,x
CCC(C)C(=O)Nc1nc(-c2ccc3c(c2)NC(=O)CO3)cs1 (stereo unspecified),-9%,-10,u,-23%[57.1 µM],-13,u
O=C(O)c1cc2nccc(-c3ccco3)n2n1,u,-22,50µM*,89µM*,-30,17%
CSc1ccccc1NC(=O)c1noc2c1CCC2,40µM*,15,14µM*,50µM*,-3,50µM*
Cc1ccccc1-c1cc(C(=O)N2CCCC2)c2ccccc2n1,-20%,10,40µM*,-12%,-3,8%
O=C(NCCNCc1ccccc1)c1ccco1,x,-7,x,25µM*,13,-11%[57 µM]
COc1ccc(NC(=O)C(=O)NCCCn2ccnc2)cc1,-5%,-18,2%,-20%,4,-9%
OCCNc1nc(-c2cccnc2)nc2ccccc12,-19%,5,7%,-5%,-21,25%
O=C(Nc1cccc(Br)c1)N1CCC(CN2CCCCC2)CC1,3%,x,-16%[59 µM],-4%,x,34%
COc1ccc(CNC(=O)CN(Cc2ccc(C)cc2)C(=O)c2csnn2)cc1,-16%,0,-9%,-7%,-13,16%
COC(=O)c1ccccc1NC(=O)c1noc2c1CCC2,50µM*,4,45µM*,50µM*,-6,u
CCN(Cc1ccccc1)S(=O)(=O)c1ccc(C(=O)N(CCCN(C)C)c2nc3cc(C)cc(C)c3s2)cc1,u,u,25µM*,u,-29,u
O=C(NNc1ccc(Cl)cc1)C1CCC1,-2%,-2,18µM*,-19%,-4,53%
Cc1cc(C)c(NC(=O)C2=CCN(S(=O)(=O)c3ccc(F)cc3)CC2)c(C)c1,2%,4,u,-19%,-2,36%
CC(=O)NC(Cc1ccc(C(C)C)cc1)C(=O)NC1CCN(C(=O)c2cccc(C)c2)CC1 (stereo unspecified),-1%,0,u,-13%,7,29%
